Assay results as given in the supplement of paper PMC10849652.
The full data set covers some 8,800 targets. This sample favours those with a hit. About 0.5% of all pairs of compound and target were hits.

Assays:
Experiment in all cases: log2 fold change, soluble protein after heating vs DMSO (PISA); higher = thermal stabilisation; K562 lysate, 10 uM; active = over 0.2 and 3.5 SD of the protein, either way, in both replicates (recomputed)
vemurafenib = compound: CCCS(=O)(=O)Nc1ccc(F)c(C(=O)c2c[nH]c3ncc(-c4ccc(Cl)cc4)cc23)c1F [vemurafenib]
Method in brief: (§1)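 K562 pellets were dounce-homogenised in PBS pH 7.4 with 1 mM MgCl2, and the crude extract at 1 mg/mL protein was treated with 10 μM compound for 30 min. Aliquots were heated for 3 min across 48°C-58°C, pooled, and brought to 0.5% NP-40 at 4°C; soluble protein was the supernatant after 21,000xg for 90 min. Soluble protein was quantified by TMTpro 16plex LC-MS/MS with channel sums equalised, and reported as log2 fold change in thermal stability against DMSO controls, with values from duplicates.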

[1] = compound: CCCS(=O)(=O)Nc1ccc(F)c(C(=O)c2c[nH]c3ncc(Cl)cc23)c1F
Method in brief: as §1

barasertib = compound: CCN(CCCOc1ccc2c(Nc3cc(CC(=O)Nc4cccc(F)c4)[nH]n3)ncnc2c1)CCOP(=O)(O)O [barasertib]
Method in brief: as §1

[2] = compound: CC[C@@H]1C(=O)N(C)c2cnc(Nc3ccc(C(=O)NC4CCN(C)CC4)cc3OC)nc2N1C1CCCC1
Method in brief: as §1

volasertib = compound: CC[C@@H]1C(=O)N(C)c2cnc(Nc3ccc(C(=O)N[C@H]4CC[C@H](N5CCN(CC6CC6)CC5)CC4)cc3OC)nc2N1C(C)C [volasertib]
Method in brief: as §1

[3] = compound: CCn1c(C(=O)N(C2CC2)C2CC2)cc2c3c(ncn3C)c(Nc3cc(C)n(C)n3)nc21
Method in brief: as §1

[4] = compound: CCn1cc(-c2ccnc3[nH]c(-c4cccc(CN(C)C)c4)cc23)c(-c2ccc(NC(=O)N(C)C)cc2)n1
Method in brief: as §1

[5] = compound: CN1CCC(CNc2ccc3ncc(-c4cccc(OC(F)(F)F)c4)n3n2)CC1
Method in brief: as §1

saracatinib = compound: CN1CCN(CCOc2cc(OC3CCOCC3)c3c(Nc4c(Cl)ccc5c4OCO5)ncnc3c2)CC1 [saracatinib]
Method in brief: as §1

sotrastaurin = compound: CN1CCN(c2nc(C3=C(c4c[nH]c5ccccc45)C(=O)NC3=O)c3ccccc3n2)CC1 [sotrastaurin]
Method in brief: as §1

Measured: log2 fold change

PFKFB4 (UniProt Q16877)
UniProt Q16877, sequence (Q16877 whole entry, looked up): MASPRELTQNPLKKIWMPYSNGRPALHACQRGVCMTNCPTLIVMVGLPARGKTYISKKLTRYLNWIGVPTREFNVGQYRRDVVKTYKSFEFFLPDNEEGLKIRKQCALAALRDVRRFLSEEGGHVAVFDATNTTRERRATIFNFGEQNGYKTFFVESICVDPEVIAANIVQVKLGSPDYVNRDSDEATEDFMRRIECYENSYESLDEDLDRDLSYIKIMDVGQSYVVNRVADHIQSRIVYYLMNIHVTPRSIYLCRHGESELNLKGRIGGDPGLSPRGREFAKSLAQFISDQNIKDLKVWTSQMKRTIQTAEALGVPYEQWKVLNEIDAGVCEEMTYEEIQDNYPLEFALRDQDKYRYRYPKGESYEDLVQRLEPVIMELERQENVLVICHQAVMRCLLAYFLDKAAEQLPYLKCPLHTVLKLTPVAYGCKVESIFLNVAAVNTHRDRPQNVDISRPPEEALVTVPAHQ
inactive: vemurafenib 0.021 | [1] 0.005 | barasertib 0.087 | [2] 0.015 | volasertib -0.068 | [3] -0.011 | [4] 0.014 | [5] 0.007 | saracatinib 0.077 | sotrastaurin 0.043

PRC1 (UniProt O43663)
UniProt O43663, sequence (O43663 whole entry, looked up): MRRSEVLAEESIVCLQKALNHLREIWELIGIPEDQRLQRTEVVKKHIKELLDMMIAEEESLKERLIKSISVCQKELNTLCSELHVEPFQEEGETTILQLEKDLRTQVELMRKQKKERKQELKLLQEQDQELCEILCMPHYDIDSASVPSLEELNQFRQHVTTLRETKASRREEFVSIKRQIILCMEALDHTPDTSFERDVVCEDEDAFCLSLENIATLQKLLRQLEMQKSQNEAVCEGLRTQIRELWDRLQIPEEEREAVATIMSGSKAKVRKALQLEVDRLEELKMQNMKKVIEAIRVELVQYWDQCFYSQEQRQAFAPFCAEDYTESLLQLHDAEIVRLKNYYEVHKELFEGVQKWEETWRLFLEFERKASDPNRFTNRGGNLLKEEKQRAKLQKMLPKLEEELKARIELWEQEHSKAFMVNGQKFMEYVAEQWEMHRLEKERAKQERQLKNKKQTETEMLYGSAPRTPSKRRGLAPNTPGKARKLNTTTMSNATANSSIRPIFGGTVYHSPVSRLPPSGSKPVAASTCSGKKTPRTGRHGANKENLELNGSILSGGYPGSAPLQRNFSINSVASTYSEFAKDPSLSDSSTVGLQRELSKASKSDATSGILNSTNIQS
inactive: vemurafenib 0.048 | [1] 0.03 | barasertib 0.063 | [2] -0.057 | volasertib -0.028 | [3] 0 | [4] -0.004 | [5] -0.094 | saracatinib 0.025 | sotrastaurin 0.005

PGRMC1 (UniProt O00264)
UniProt O00264, sequence (O00264 whole entry, looked up): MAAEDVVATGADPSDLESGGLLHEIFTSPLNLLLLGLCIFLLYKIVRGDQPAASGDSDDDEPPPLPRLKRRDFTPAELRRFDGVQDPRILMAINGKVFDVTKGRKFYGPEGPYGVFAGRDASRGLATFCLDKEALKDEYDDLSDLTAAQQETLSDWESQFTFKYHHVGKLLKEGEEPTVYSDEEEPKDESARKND
inactive: vemurafenib -0.009 | [1] -0.043 | barasertib 0.019 | [2] 0.015 | volasertib 0.008 | [3] 0.021 | [4] -0.045 | [5] 0.071 | saracatinib -0.017 | sotrastaurin -0.003

PTGES2 (UniProt Q9H7Z7)
active: vemurafenib 0.547
inactive: [1] 0.06 | barasertib -0.107 | [2] -0.108 | volasertib 0.159 | [3] -0.053 | [4] -0.003 | [5] -0.18 | saracatinib -0.029 | sotrastaurin 0.058

PPME1 isoform 4 (UniProt Q9Y570)
UniProt Q9Y570, sequence (Q9Y570 whole entry, looked up): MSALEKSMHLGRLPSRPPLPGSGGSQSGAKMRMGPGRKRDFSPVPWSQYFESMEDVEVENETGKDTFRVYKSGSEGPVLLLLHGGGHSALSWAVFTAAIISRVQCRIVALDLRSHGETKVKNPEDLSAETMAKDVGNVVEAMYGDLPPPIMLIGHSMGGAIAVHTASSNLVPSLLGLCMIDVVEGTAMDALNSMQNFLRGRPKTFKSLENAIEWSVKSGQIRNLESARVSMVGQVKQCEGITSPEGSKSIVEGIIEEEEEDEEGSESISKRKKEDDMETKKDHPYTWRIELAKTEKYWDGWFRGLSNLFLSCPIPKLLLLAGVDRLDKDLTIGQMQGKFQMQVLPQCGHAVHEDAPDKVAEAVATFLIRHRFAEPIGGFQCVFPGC
inactive: vemurafenib 0.005 | [1] 0.003 | barasertib -0.045 | [2] -0.006 | volasertib 0.016 | [3] 0.028 | [4] -0.015 | [5] 0.008 | saracatinib -0.01 | sotrastaurin -0.008

PHLDB1 (UniProt Q86UU1)
inactive: vemurafenib -0.071 | [1] 0.162 | barasertib 0.01 | [2] 0.033 | volasertib -0.044 | [3] 0.001 | [4] 0.095 | [5] -0.014 | saracatinib 0.005 | sotrastaurin -0.049

PRRC2A (UniProt P48634)
inactive: vemurafenib -0.006 | [1] 0.008 | barasertib -0.013 | [2] 0.107 | volasertib 0.012 | [3] 0.013 | [4] 0.05 | [5] 0.008 | saracatinib 0.049 | sotrastaurin -0.014

PPT2 isoform 3 (UniProt Q9UMR5)
UniProt Q9UMR5, sequence (Q9UMR5 whole entry, looked up): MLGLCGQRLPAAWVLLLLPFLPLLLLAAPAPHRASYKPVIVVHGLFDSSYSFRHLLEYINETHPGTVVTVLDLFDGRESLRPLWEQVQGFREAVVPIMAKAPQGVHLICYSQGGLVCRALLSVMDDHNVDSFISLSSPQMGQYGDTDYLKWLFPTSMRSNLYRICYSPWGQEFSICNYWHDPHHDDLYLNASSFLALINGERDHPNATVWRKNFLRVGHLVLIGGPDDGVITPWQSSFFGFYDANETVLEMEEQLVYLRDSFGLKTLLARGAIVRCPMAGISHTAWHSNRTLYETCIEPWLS
inactive: vemurafenib 0.007 | [1] 0.012 | barasertib 0.028 | [2] 0.01 | volasertib -0.023 | [3] -0.026 | [4] 0.007 | [5] 0.018 | saracatinib -0.011 | sotrastaurin 0.003

PPOX (UniProt P50336)
inactive: vemurafenib 0.058 | [1] 0.02 | barasertib -0.093 | [2] -0.036 | volasertib -0.007 | [3] -0.096 | [4] -0.075 | [5] -0.018 | saracatinib -0.044 | sotrastaurin -0.021

PIK3R1 (UniProt P27986)
active: [5] 0.365
inactive: vemurafenib 0.011 | [1] -0.01 | barasertib -0.005 | [2] 0.172 | volasertib 0.016 | [3] 0.023 | [4] -0.037 | saracatinib 0.025 | sotrastaurin 0.056

PIP4K2C (UniProt Q8TBX8)
active: [2] 0.463
inactive: vemurafenib 0.039 | [1] -0.028 | barasertib -0.045 | volasertib 0.206 | [3] 0.103 | [4] -0.114 | [5] 0.225 | saracatinib -0.01 | sotrastaurin -0.019

PMS2 (UniProt P54278)
inactive: vemurafenib -0.015 | [1] -0.028 | barasertib 0.033 | [2] -0.072 | volasertib -0.147 | [3] 0.101 | [4] -0.02 | [5] 0.012 | saracatinib -0.004 | sotrastaurin 0.001

PPIE (UniProt Q9UNP9)
inactive: vemurafenib 0.026 | [1] -0.043 | barasertib -0.042 | [2] 0.044 | volasertib 0.018 | [3] -0.003 | [5] 0.143 | saracatinib -0.01 | sotrastaurin 0.067
active: [4] -0.25

PMPCA (UniProt Q10713)
UniProt Q10713, sequence (Q10713 whole entry, looked up): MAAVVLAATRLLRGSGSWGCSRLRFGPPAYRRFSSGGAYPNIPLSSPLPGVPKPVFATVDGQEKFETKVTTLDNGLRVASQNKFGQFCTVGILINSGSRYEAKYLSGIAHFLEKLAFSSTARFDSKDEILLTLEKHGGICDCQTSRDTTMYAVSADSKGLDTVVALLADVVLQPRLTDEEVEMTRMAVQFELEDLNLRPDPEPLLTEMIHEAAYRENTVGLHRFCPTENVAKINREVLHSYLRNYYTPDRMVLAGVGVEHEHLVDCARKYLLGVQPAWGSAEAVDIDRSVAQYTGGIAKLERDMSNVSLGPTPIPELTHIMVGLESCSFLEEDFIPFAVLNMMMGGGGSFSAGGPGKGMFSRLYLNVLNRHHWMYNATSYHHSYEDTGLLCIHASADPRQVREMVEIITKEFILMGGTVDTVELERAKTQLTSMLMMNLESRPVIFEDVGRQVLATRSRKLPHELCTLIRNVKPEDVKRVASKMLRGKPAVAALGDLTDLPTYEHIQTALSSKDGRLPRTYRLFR
inactive: vemurafenib 0.047 | [1] 0.037 | barasertib -0.014 | [2] -0.039 | volasertib -0.031 | [3] -0.025 | [4] -0.017 | [5] 0.233 | saracatinib -0.024 | sotrastaurin 0.006

PLA2G4B isoform 6 (UniProt P0C869)
inactive: vemurafenib 0.05 | [1] 0.069 | barasertib 0.002 | [2] 0.144 | volasertib 0.018 | [3] -0.191 | [4] 0.034 | [5] -0.014 | saracatinib 0.101 | sotrastaurin -0.168

PDPK1 (UniProt O15530)
inactive: vemurafenib -0.03 | [1] -0.002 | barasertib -0.027 | [2] -0.06 | volasertib -0.047 | [3] 0.012 | [4] 0.041 | [5] -0.017 | saracatinib -0.025 | sotrastaurin 0.133

PPIL3 (UniProt Q9H2H8)
inactive: vemurafenib 0.048 | [1] -0.017 | barasertib 0.099 | [2] -0.004 | volasertib -0.007 | [3] 0.027 | [4] 0.067 | [5] 0.021 | saracatinib 0.004 | sotrastaurin -0.03

PTK2B (UniProt Q14289)
inactive: vemurafenib 0.001 | [1] -0.03 | barasertib -0.013 | [2] 0.118 | volasertib 0.022 | [3] -0.044 | [4] 0.001 | [5] 0.107 | saracatinib 0.019 | sotrastaurin 0.033

PFKFB3 isoform 4 (UniProt Q16875)
inactive: vemurafenib -0.022 | [1] 0.134 | barasertib 0.003 | [2] -0.003 | volasertib 0.067 | [3] 0.037 | [4] 0.003 | [5] -0.046 | saracatinib -0.024 | sotrastaurin 0.034

PFKFB2 (UniProt O60825)
UniProt O60825, sequence (O60825 whole entry, looked up): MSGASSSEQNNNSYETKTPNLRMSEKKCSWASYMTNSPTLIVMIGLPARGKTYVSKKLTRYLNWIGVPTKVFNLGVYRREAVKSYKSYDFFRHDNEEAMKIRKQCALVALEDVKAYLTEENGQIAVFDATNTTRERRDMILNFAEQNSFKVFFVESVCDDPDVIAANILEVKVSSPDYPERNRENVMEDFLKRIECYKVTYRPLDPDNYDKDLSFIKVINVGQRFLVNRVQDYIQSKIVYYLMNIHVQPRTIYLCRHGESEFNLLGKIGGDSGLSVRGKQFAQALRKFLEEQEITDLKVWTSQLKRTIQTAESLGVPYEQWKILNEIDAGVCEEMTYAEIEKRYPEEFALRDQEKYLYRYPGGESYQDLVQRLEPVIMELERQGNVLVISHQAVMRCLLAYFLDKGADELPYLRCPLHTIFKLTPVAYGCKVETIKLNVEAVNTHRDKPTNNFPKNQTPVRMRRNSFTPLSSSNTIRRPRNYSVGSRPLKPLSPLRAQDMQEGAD
inactive: vemurafenib -0.011 | [1] 0.011 | barasertib 0.008 | [2] 0.004 | volasertib -0.025 | [3] 0.015 | [4] -0.021 | [5] -0.029 | saracatinib 0.012 | sotrastaurin 0.002

PLIN2 (UniProt Q99541)
inactive: vemurafenib 0.014 | [1] -0.01 | barasertib 0.073 | [2] 0.033 | volasertib 0.003 | [3] 0.048 | [4] 0.033 | [5] -0.181 | saracatinib 0.019 | sotrastaurin 0.007

PRKAR2B (UniProt P31323)
UniProt P31323, sequence (P31323 whole entry, looked up): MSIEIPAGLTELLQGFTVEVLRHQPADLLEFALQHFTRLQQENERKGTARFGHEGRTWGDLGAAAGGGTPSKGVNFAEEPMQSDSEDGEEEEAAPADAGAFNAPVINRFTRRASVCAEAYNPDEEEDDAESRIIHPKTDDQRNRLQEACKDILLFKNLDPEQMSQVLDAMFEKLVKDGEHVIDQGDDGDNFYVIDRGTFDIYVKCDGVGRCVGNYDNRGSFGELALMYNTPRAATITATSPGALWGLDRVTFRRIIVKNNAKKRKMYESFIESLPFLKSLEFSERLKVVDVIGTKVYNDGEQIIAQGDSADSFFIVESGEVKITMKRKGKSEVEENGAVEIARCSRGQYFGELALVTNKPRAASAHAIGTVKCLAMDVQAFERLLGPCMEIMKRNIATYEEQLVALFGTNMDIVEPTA
inactive: vemurafenib 0.01 | [1] 0 | barasertib 0.053 | [2] -0.028 | volasertib -0.043 | [3] -0.032 | [4] 0.051 | saracatinib 0.007 | sotrastaurin -0.17
active: [5] -0.26

PPP2R5B (UniProt Q15173)
inactive: vemurafenib -0.036 | [1] 0 | barasertib -0.016 | [2] -0.057 | volasertib 0.031 | [3] 0 | [4] -0.01 | [5] -0.079 | saracatinib 0.001 | sotrastaurin -0.074

PTS (UniProt Q03393)
active: vemurafenib 0.33
inactive: [1] 0.044 | barasertib 0.051 | [2] 0.054 | volasertib 0.014 | [3] 0.02 | [4] -0.045 | [5] 0.01 | saracatinib 0.104 | sotrastaurin 0.057

PPP2R5C isoform 5 (UniProt Q13362)
inactive: vemurafenib -0.056 | [1] -0.013 | barasertib -0.03 | [2] -0.063 | volasertib 0.014 | [3] 0.058 | [4] 0.046 | [5] -0.08 | saracatinib 0 | sotrastaurin -0.011

PRPF38A (UniProt Q8NAV1)
UniProt Q8NAV1, sequence (Q8NAV1 whole entry, looked up): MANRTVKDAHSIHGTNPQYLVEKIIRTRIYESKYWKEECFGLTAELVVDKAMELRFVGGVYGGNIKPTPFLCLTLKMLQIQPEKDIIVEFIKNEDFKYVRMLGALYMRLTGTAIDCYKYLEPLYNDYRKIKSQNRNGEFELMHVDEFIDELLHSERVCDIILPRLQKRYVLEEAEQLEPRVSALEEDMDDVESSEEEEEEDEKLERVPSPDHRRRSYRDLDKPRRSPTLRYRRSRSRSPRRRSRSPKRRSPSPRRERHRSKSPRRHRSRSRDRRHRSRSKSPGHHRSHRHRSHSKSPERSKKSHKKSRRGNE
inactive: vemurafenib -0.021 | [1] -0.011 | barasertib -0.037 | [2] -0.029 | volasertib -0.031 | [3] -0.055 | [5] 0.046 | saracatinib 0.004 | sotrastaurin 0.191
active: [4] -0.465

PRKAB2 (UniProt O43741)
active: [4] -0.85
inactive: vemurafenib 0.022 | [1] 0.104 | barasertib -0.081 | [2] 0 | volasertib -0.05 | [3] -0.094 | [5] 0.303 | saracatinib 0.029 | sotrastaurin 0.026

PRMT8 (UniProt Q9NR22)
inactive: vemurafenib 0.059 | [1] 0.021 | barasertib 0.007 | [2] -0.009 | volasertib -0.009 | [3] -0.005 | [5] 0.179 | saracatinib -0.018 | sotrastaurin 0.007
active: [4] -0.285

POGK (UniProt Q9P215)
UniProt Q9P215, sequence (Q9P215 whole entry, looked up): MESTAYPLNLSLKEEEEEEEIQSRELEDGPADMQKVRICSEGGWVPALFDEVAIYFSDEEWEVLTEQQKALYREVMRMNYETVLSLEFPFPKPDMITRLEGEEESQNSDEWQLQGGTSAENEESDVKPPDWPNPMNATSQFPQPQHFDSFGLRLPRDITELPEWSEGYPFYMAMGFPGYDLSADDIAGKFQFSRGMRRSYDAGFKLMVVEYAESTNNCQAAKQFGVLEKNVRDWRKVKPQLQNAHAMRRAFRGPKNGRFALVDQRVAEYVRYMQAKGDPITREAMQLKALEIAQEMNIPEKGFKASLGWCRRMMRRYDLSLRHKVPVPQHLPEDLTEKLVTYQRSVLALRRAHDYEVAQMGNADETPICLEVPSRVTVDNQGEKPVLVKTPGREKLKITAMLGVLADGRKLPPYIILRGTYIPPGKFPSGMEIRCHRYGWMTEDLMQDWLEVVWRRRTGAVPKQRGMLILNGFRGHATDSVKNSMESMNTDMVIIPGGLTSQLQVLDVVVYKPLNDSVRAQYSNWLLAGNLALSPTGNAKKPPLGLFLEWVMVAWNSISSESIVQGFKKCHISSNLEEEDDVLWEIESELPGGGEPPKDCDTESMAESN
inactive: vemurafenib -0.035 | [1] 0.114 | barasertib 0.011 | [2] -0.005 | volasertib 0.033 | [3] -0.027 | [5] 0.034 | saracatinib 0.017 | sotrastaurin 0.013
active: [4] -0.397

PDCD4 (UniProt Q53EL6)
UniProt Q53EL6, sequence (Q53EL6 whole entry, looked up): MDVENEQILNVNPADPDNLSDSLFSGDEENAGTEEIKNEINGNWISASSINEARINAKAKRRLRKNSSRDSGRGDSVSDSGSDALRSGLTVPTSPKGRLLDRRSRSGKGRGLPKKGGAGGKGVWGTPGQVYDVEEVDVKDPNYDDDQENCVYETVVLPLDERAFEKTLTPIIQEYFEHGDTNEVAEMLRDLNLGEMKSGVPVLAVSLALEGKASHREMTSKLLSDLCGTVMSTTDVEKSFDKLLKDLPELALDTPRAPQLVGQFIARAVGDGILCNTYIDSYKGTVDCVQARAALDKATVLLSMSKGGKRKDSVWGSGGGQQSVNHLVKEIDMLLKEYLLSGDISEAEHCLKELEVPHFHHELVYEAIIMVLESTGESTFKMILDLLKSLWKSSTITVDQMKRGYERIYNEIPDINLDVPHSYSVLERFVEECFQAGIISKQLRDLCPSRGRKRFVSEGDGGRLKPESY
inactive: vemurafenib 0.014 | [1] 0.02 | barasertib 0.024 | [2] -0.023 | volasertib -0.03 | [3] 0.029 | [4] -0.029 | [5] -0.013 | saracatinib 0.009 | sotrastaurin 0.001
